Shown are actives, neighbours in structure and some others; about 19% of the full set was active somewhere.
Shiga inhibitor = A qHTS for Small Molecule Inhibitors of Shiga Toxin | 290,000 compounds, 9.2% hits | inhibition, % at 38.7 µM | Vero cells, Shiga toxin protein synthesis inhibition reporter | AID 2315, 2010; in the data active means inhibition mostly above about 28%, no sharp cut-off; inactive means mostly below about 43%; further: 0% is about no effect
Pf growth 96h = Primary qHTS for delayed death inhibitors of the malarial parasite plastid, 96 hour incubation; AID 504834, 2011; 320,000 compounds, 6.9% hits; Potency, µM (highest dose often 28.7 µM), inactives show top-dose activity change, negative = inhibition, hits mostly inhibitors; P. falciparum luciferase reporter growth, 96 h; further: potency means the concentration at half of the fitted maximal effect; on the % scale 0 is the no-effect control and ±100 the full control effect
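Infected RBCs, 2% Hct / 0.05% parasitemia final; luciferase-reporter P. falciparum; cpd 96 h, 37 C, 5% CO2; luciferase detection reagent; luminescence.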
Cycloheximide cs = Cycloheximide Counterscreen for Small Molecule Inhibitors of Shiga Toxin; cell reporter, cycloheximide protein synthesis inhibition counterscreen; max response, %; 300,000 compounds, 12% hits; AID 2314, 2010; in the data active means max response mostly above about 13%, no sharp cut-off; inactive means mostly below about 14%; further: read at 38.3 µM for the half of the compounds with a filed dose; 0% is about no effect
MARV entry inh = qHTS for inhibitors of binding or entry into cells for Marburg Virus | Marburg virus pseudotyped entry inhibition, cell reporter | Potency, µM (highest dose often 37.8 µM), without a hit: top-dose activity change, negative = inhibition, hits mostly inhibitors | 300,000 compounds, 1.8% hits; calls by dose curve; tested in HEK293 cells; further: potency means the concentration at half of the fitted maximal effect; on the % scale 0 is the no-effect control and ±100 the full control effect
Pf growth 48h = Primary qHTS for delayed death inhibitors of the malarial parasite plastid, 48 hour incubation. AID 504832, 2011. 310,000 compounds, 5.9% hits. Potency, µM (titrated, usually from 28.7 µM), for inactives: at the top dose activity change, negative = inhibition, most hits filed as inhibitors. P. falciparum luciferase growth in erythrocytes, 48 h; further: potency means the concentration at half of the fitted maximal effect; on the % scale 0 is the no-effect control and ±100 the full control effect
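Erythrocytes infected with P. falciparum carrying an integrated firefly luciferase reporter (2% hematocrit, 0.1% parasitemia final) were exposed to compounds in RPMI 1640 with 0.5% Albumax at 37 C, 5% CO2. Growth inhibition was scored as reduced luminescence.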
LASV entry inh = qHTS for Inhibitors of binding or entry into cells for Lassa Virus. Lassa virus pseudotype entry inhibition, cell reporter. Potency, µM (titrated, usually from 37.9 µM), without a hit: at the highest dose activity change, negative = inhibition, hits mostly inhibitors. 300,000 compounds, 1.2% hits; calls by dose curve; tested in HEK293 cells; further: potency means the concentration at half of the fitted maximal effect; on the % scale 0 is the no-effect control and ±100 the full control effect; nearly all actives have a fitted effect of over 50% in size
Active calls of the source: *; i = inactive; u = inconclusive; x = no result shown; + = active, no number; ! = a repeat was not active; [ ] = remark or other dose. Unless noted, the call rests on the fitted dose curve; in most records, active means well fitted inhibition curve with a large enough effect; inconclusive means small, poorly fitted or top-dose-only effect, or another doubt; inactive means no such curve, though single readings can be large or run the other way.

SMILES	Shiga inhibitor	Pf growth 96h	Cycloheximide cs	MARV entry inh	Pf growth 48h	LASV entry inh
Cc1nc2c(C(=O)N3CCN(c4ccccn4)CC3)cnn2c(C)c1Cc1cccc(Cl)c1	37.1	25.1%	-3.9	2.8%	8.7%	-1.8%
CC(=O)Nc1ccc2nc(CN3CCC(CO)(CCc4ccccc4)CC3)ccc2c1	18.0	-6.5%	0.6	u	u	-16.3%
CC(C)OC(=O)c1ccc(NC(=O)C2C3CC4OC(=O)C2C4C3)cc1 (stereo not drawn)	60.5*	x	33.5*	u	233.6%	u
COc1ccc(/C=N/Nc2cc(C)nc(N3CCOCC3)n2)cc1	5.0	2.3%	2.0	12.9%[46.1 µM]	61.2%	0.6%
Nc1ccc(C(=O)CC(=O)Nc2ccc(Cl)cc2)cc1	39.4	7.6%	18.3*	u	2.2%	1.3%[46.1 µM]
Cc1ccc(C)c(NC(=O)c2cccc(Oc3ccc([N+](=O)[O-])cc3Cl)c2)c1	-19.8	13.1µM*	0.7	x	-7.4%	x
O=C(N/N=C/c1cn(-c2cccs2)nc1-c1ccccc1)c1ccc(O)cc1	+	-22.4%	44.8*	u	0.0%	u
O=C(c1ccccc1)C1OC1C(=O)c1ccccc1 (stereo not drawn)	x	x	x	7.94µM*	x	u
CCS(=O)(=O)N1CCC(C(=O)NCCc2ccc(OC)c(OC)c2)CC1	-9.0	8.4%	-3.4	4.5%	3.1%	-14.5%
COC(=O)c1ccccc1NC(=O)C1CCCN(C(=O)c2cnn(-c3ccc(F)cc3)c2-n2cccc2)C1 (stereo not drawn)	x	x	x	x	x	-4.0%[46.1 µM]
O=C(COC(=O)C1CCN(c2ccc(C(F)(F)F)cn2)CC1)c1ccc(Cl)cc1	x	25.2%	x	6.2%	5.4%	1.6%[46.1 µM]
CCCCn1c(=O)[nH]c(=O)c2c(C(=O)OCC)cc(-c3cccs3)nc21	-4.5	-19.9%	-3.4	u	0.0%	u
C=CCN1CCN(C(=O)c2oc3ccccc3c2C)CC1	20.7	u	20.3*	18.0%	1.3%	11.0%
CC1CN(CCCSc2ccc(Cl)cc2)CC(C)O1 (stereo not drawn)	5.9	u	9.7	-24.6%[46.1 µM]	14.8%	-6.6%
Cc1[nH]n(-c2ccccc2)c(=O)c1/C=N/NC(=O)c1cccc(F)c1	66.1*	-5.3%	42.7*	x	10.4µM*	x
c1ccc(C2Nc3ccccc3Oc3ccccc32)cc1 (stereo not drawn)	9.0	5.22µM*	-2.6	-49.1%[46.1 µM]	10.4µM*	-2.5%
CCOC(=O)c1c(S(=O)(=O)N2CCC(C(=O)Nc3ncccc3C)CC2)c(C)n(C)c1C	x	x	x	x	x	5.9%[46.1 µM]
CCCOc1ccc(N2C(=O)CC(N(CCc3ccccc3)C(=O)c3ccccc3)C2=O)cc1 (stereo not drawn)	14.5	24.9%	21.3*	27.7%	0.6%	-2.3%
Cc1ccc(C(=O)N/N=C\c2ccccc2[N+](=O)[O-])cn1	52.7	u	23.4*	7.9%	19.1%	6.6%
Oc1ccc(Cl)cc1CNCc1cccc2ccccc12	x	0.928µM*	x	x	0.415µM*	x
O=C(CCCN1C(=O)CCC1=O)Nc1ccc2c(c1)OCO2	52.8*	-3.3%	11.3	4.0%	26.7%	0.3%
O=C(c1cc(COc2ccc(F)cc2F)on1)N1C[C@H]2CC[C@H]1C2	100.6*	0.0%	52.0*	u	35.7%	u
O=C(Nc1nnc(-c2ccco2)s1)C1CCN(S(=O)(=O)c2ccc(Cl)cc2)CC1	-10.9	-1.0%	-3.1	-1.0%	u	-13.9%
CCOC(=O)Cc1csc(NC(=O)Nc2cccc(OC)c2)n1	29.7	10.4µM*	17.3*	1.0%	u	-24.8%
CCCOc1ccc(N2C(=O)CC(N(O)c3ccccc3)C2=O)cc1 (stereo not drawn)	113.0*	46.9%	19.7	-2.2%	51.3%	3.4%
SMILES	Shiga inhibitor	Pf growth 96h	Cycloheximide cs	MARV entry inh	Pf growth 48h	LASV entry inh
O=S(=O)(c1ccc(Br)s1)N1CCN(c2ccnc3cc(Cl)ccc23)CC1	25.0	u	15.2*	u	u	-19.6%
O=C(Cc1ccccc1[N+](=O)[O-])OCN1C(=O)c2ccccc2C1=O	29.9	12.1%	17.8*	x	1.7%	x
CC1=C(C(=O)c2ccccc2)C(c2ccc(OC(F)F)cc2)NC(=S)N1 (stereo not drawn)	-14.5	u	-3.2	3.98µM*	u	u
COc1cc(/C=C2/NC(=O)N(CC(=O)Nc3cccc(C)c3)C2=O)ccc1OCC(N)=O	-12.9	-15.8%	-2.7	-1.9%[14.2 µM]	u	-29.7%
COc1cccc(-c2nnc(N(C)C(=O)C3CCOC3)s2)c1 (stereo not drawn)	57.7*	u	28.8*	7.2%	42.9%	-4.9%
COc1ccccc1N1CCN(C2CCCN(C(=O)CN3CCCC3=O)C2)CC1 (stereo not drawn)	-3.9	u	0.8	29.3%	1.3%	-2.3%
O=C(O)C(Cc1ccc(O)cc1)N1C(=O)c2c(Cl)c(Cl)c(Cl)c(Cl)c2C1=O (stereo not drawn)	x	x	x	7.4%[46.1 µM]	x	2.9%[46.1 µM]
CC1C(=O)N2CCCc3cc(S(=O)(=O)NCc4ccccc4Cl)cc1c32 (stereo not drawn)	-1.5	-13.4%	1.5	x	13.1µM*	x
O=[N+]([O-])c1ccc(-n2nncc2-c2ccccc2)cc1	7.0	u	5.1	x	-3.1%	x
Oc1ccc(Cl)cc1CNCc1ccc(F)c(F)c1	x	5.22µM*	x	x	3.29µM*	x
CCc1ccccc1NC(=S)N(Cc1cccnc1)Cc1ccco1	-7.1	8.28µM*	-3.4	6.8%	u	18.3%
COc1ccc(Nc2nc(C)cc(C)c2C(N)=O)cc1OC	-6.2	u	-3.0	-6.5%[46.1 µM]	2.1%	18.2%[46.1 µM]
COc1ccc(C(=O)NC2CCCCCCC2)cc1OC	x	x	x	-9.9%	x	-1.1%
O=C(Nc1ccccc1O)c1ccc(NS(=O)(=O)c2cccc3cccnc23)cc1	24.8	u	-2.2	x	2.33µM*	x
Cc1c(C(C)(C)O)[nH]c2cc(C(F)(F)F)ccc12	-9.5	-14.6%	-0.6	x	31.2%	x
Cc1nnc(NCc2ccco2)s1	-12.8	38.5%	2.9	u	10.7%	-2.2%
Cn1cccc1Cc1nnc(SCC(=O)NCc2ccccc2)n1-c1ccc(F)cc1	-26.3	u	-3.5	x	x	x
Cc1nc(-c2cccs2)sc1C(=O)O	14.3	-7.1%	7.0	x	133.2%	x
Cc1ccc(C(Sc2ccccc2)C(Cn2cncn2)C(=O)c2ccccc2)cc1 (stereo not drawn)	9.5	9.28µM*	3.3	-24.0%	x	u
CCC(C)n1nccc1NC(=O)C(C)OC(=O)c1cc2ccccc2[nH]1 (stereo not drawn)	31.4	x	1.8	-28.3%	u	-3.7%
O=C(COC(=O)CNC(=O)c1cccc([N+](=O)[O-])c1)Nc1ccccc1OC(F)F	-11.4	14.4%	-0.4	14.2%	5.2%	15.0%
C/C(=N\NC(=O)Cn1ccc(C(F)(F)F)n1)c1ccc2c(c1)OCO2	27.5	30.5%	7.0	23.9%[46.1 µM]	34.3%	-14.6%
O=C(CS(=O)(=O)c1cccc2nsnc12)N1CCN(c2ccccc2)CC1	x	x	x	x	x	12.7%[46.1 µM]
Cc1ccc(S(=O)(=O)N(C)C)cc1-n1c(SCC(=O)Nc2ccc(F)cc2Cl)nc2ccccc2c1=O	-6.6	u	1.4	u	13.1µM*	u
N#CCc1nc(-c2cc3ccccc3oc2=O)cs1	50.5*	2.7%	41.4*	u	88.6%	-4.0%[46.1 µM]
O=C1N[C@@H](Cc2ccccc2)C(=O)N2[C@H]1C[C@]1([C@]34C[C@H]5C(=O)N[C@@H](Cc6ccccc6)C(=O)N5[C@H]3N(S(=O)(=O)c3ccccc3)c3ccccc34)c3ccccc3N(S(=O)(=O)c3ccccc3)[C@H]21	x	0.738µM*	x	x	1.47µM*	x
C/C(Cl)=C\Cn1c(O)c(N=NC(N)=S)c2cc(Br)ccc21	16.5	u	-1.8	x	10.4µM*	x

From PubChem
